# eIF4H inh: inhibitors of RNA binding by human eIF4H; Q15056; eIF4H fluorescence polarization binding assay; inhibition, % at 35 µM; hit rate 0.94% among 290,000; AID 2012;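 further: calls also rest on retests at 20 µM and on dose response follow-up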
# PABP polyA inh: PABP-poly(A) binding inhibition; inhibition, % at 35 µM; PABP-poly(A) RNA binding, fluorescence polarization; P11940; hit rate 1% among 290,000;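 further: calls also rest on retests at 20 µM and on dose response follow-up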
# SUMO HTRF inh: blocks human SUMOylation mediated by UBC9 | HTRF SUMOylation assay, SAE1/SAE2 + UBC9, in vitro | inhibition, % at 35 µM | hit rate 0.36% among 290,000; in the data active means inhibition above about 50%, passing the limit was not always enough; inconclusive means no clear call, values can overlap the other calls
# Target sequence (P63279 whole entry, looked up): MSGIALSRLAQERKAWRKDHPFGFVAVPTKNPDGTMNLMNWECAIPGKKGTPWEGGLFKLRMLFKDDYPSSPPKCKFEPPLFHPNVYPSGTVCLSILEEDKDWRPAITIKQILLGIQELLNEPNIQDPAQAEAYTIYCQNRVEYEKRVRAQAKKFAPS
# ALR inh: blocks human ALR sulfhydryl oxidase activity | hit rate 3.8% among 290,000 | P55789 | AID 485317 | inhibition, % (test concentration not listed) | purified ALR, DTT oxidation, H2O2 HRP-luminol luminescence;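 active means mean replicate inhibition above about 79%, with every replicate also reaching it, limit read from the data; inconclusive means only one of the two criteria met; inactive means mean below limit and not every replicate reaching it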
# Target sequence (P55789 whole entry, looked up): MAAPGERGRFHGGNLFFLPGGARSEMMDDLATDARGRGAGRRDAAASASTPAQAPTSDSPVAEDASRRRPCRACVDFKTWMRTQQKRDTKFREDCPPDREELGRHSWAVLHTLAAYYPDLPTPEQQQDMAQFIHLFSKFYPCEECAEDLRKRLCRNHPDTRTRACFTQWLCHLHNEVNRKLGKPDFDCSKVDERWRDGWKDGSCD
# MLLE-PAM2 inh: inhibitors of microRNA-mediated deadenylation, human PABP1 MLLE binding | hit rate 0.36% among 360,000 | AID 588489 | GST-MLLE / FITC-PAM2 fluorescence polarization | inhibition, % at 20 µM; in the data active means inhibition above about 35%, passing the limit was not always enough
# Efflux pump inh: antifungal efflux pump inhibition, Nile Red retention. S. cerevisiae Candida pump triplex. inhibition, % at 10 µM. hit rate 0.44% among 330,000. AID 485275;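 active means plate passing quality check with inhibition over a set limit, or well fluorescence over plate mean plus 4 SD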;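 further: Nile Red retained in pooled yeast measured as flow cytometry median fluorescence; higher means more Nile Red kept so more efflux inhibition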
# A number is an active result; – = inactive; ? = inconclusive; · = not tested or not shown; + = active, no number. The list is not random: actives were taken first. Their share in the collection is about 4.7%. Unless noted, how the calls were made is not given here.
SMILES,eIF4H inh,PABP polyA inh,SUMO HTRF inh,ALR inh,MLLE-PAM2 inh,Efflux pump inh
CC(=O)c1cc2c(=O)c3ccccc3oc2nc1C,·,·,·,–,–,–
CC(C)(C)N1CC(C(=O)Nc2ccc(C(N)=O)cc2)CC1=O (configuration not stated),·,·,·,·,–,·
Cn1c(SCC(=O)Nc2ccc(Br)cc2)nc(O)cc1=O,–,–,–,99,–,–
CN(C)c1ccc(NC(=O)Nc2nc(C(N)C3CCCCC3)cs2)cc1 (configuration not stated),·,·,·,·,–,·
CCSC1=N/C(=C\c2ccc(C(=O)O)cc2)C(=O)S1,–,–,–,–,–,–
CC(=O)c1ccc(Nc2nc(NCCO)nc(OC(C(F)(F)F)C(F)(F)F)n2)cc1,–,–,–,–,–,–
COc1ccc(NC(=O)CSc2nc3ncccc3[nH]2)cc1OC,–,–,–,95.6,–,–
CCCN1C(=O)c2ccccc2NC1c1ccc(OC)cc1O (configuration not stated),–,–,–,88,–,–
COc1ccc(-n2nnnc2C(c2cccc(OC)c2OC)N2CCN(C/C=C/c3ccccc3)CC2)cc1 (configuration not stated),·,·,·,·,–,·
COc1ccc(/C=C2\SC(=S)N(CCC(=O)Nc3ccccc3C(=O)O)C2=O)cc1,–,–,–,–,–,–
COCCNC(=S)N/N=C(\C)c1ccccc1O,–,–,–,–,44,–
Cc1cccc(-n2c(N)cc(=O)nc2SCC(=O)Nc2ccccc2)c1,–,–,–,98,–,–
O=S(=O)(Nc1ccc(O)c(NS(=O)(=O)c2ccccc2)c1)c1ccccc1,–,–,–,86.7,–,–
Cc1ccc(-n2[nH]c(C)c(C=Nc3ccc4[nH]c(=O)[nH]c4c3)c2=O)cc1C,–,–,–,92,67,–
O=c1[nH]c(=S)[nH]cc1Oc1ccc(Cl)cc1Cl,–,–,–,·,45.9,·
CCN(CC)c1ccc2cc(-c3nnc(-c4ccccc4)o3)c(=O)oc2c1,?,–,–,–,–,–
Cc1cc(=O)[nH]c2c1cnn2C(C)c1ccccc1 (configuration not stated),–,–,–,–,–,–
CCOc1ccc(C(=O)CSCC(=O)O)cc1,–,–,–,98.5,–,–
COc1ccc(OC)c2c1C(=O)CC2C (configuration not stated),·,·,·,·,–,·
CCC(=O)N1CCCC(C)(C(=O)Nc2nccc3cccnc23)C1 (configuration not stated),·,·,·,·,–,·
CCOc1ccc(-n2c(C)cc(/C=C3/C(=N)N4C(=NC3=O)SN=C4S(C)(=O)=O)c2C)cc1,?,–,–,98,–,–
CCC(CCNC(=O)c1ccccc1)(CCNC(=O)c1ccccc1)[N+](=O)[O-],·,·,·,·,–,·
Cc1cc(NS(=O)(=O)c2ccc(NC(=O)CSc3nc4ncc(Cl)cc4[nH]3)cc2)nc(C)n1,–,–,–,100,–,–
CSCc1ccc(C(=O)NC(C)c2cnn(-c3ccccn3)c2C)o1 (configuration not stated),–,–,–,90.0,–,–
CCCCN(C(=O)c1cc(-c2ccco2)nc2ccccc12)c1c(N)n(CCCC)c(=O)[nH]c1=O,·,·,·,–,–,–
SMILES,eIF4H inh,PABP polyA inh,SUMO HTRF inh,ALR inh,MLLE-PAM2 inh,Efflux pump inh
COc1cc(/C=C2/C(=O)ON=C2c2ccccc2)ccc1O,–,–,–,95.0,–,–
CC(C)OC(=O)c1ccc(NC(=O)CSc2nc3ncccc3[nH]2)cc1,–,–,–,98.4,–,–
CCN1C(=O)[C@H]2[C@@H](c3ccc(-c4ccccc4)cc3)N3CCC[C@@]3(C(=O)OC)[C@H]2C1=O,·,·,·,–,–,·
COc1ccccc1NCCC(=O)OCC(=O)Nc1ccccc1Cl,·,·,·,·,–,–
Nc1cccc(C(=O)N/N=C/c2ccsc2)c1,84.3,5.5,–,–,–,–
Cc1c(C(=O)OCC[N+]2(C)CCCCC2)oc2ccccc12,–,55,–,–,–,–
CCCCc1ccc(NC(=O)CC(C)(C)C)cc1,98,+,–,–,–,–
CS(=O)(=O)c1ccc(Sc2nc3ccccc3[nH]2)c([N+](=O)[O-])c1,–,–,–,–,–,–
COc1cc(C(=O)OCCCN2CCOCC2)ccc1O,–,–,–,99,–,–
COc1ccc(CC(=O)Nc2ccccc2N2CCCCC2)cc1OC,–,–,–,–,–,–
COCCNC(=O)C1CCCN(C(=O)c2cc(-c3ccccc3)cs2)CC1 (configuration not stated),·,·,·,·,–,·
O=C1NC(Cc2ccccc2)c2nc3cc(Cl)ccc3c(=O)n2-c2ccccc21 (configuration not stated),·,·,·,–,·,–
CCn1c2ccccc2c2nnc(NN)nc21,–,–,–,–,–,–
COc1ccc(-c2nc(=S)[nH][nH]2)cc1,–,–,–,99,–,–
CCc1c(C)nc(SCC(=O)Nc2ccc3c(c2)OCCO3)[nH]c1=O,–,–,–,98.8,–,–
Cc1ccc(CNc2ccc3c(c2)ncn3C)cc1,–,–,–,–,–,–
O=[N+]([O-])c1cc2c(cc1/C=N/NS(=O)(=O)c1ccc(Br)cc1)OCO2,–,–,–,–,–,–
COc1ccc(C(=O)CSc2nnc(Cn3cnc4ccccc43)o2)cc1,–,–,–,–,–,–
CCn1c(CNc2ccccc2Cl)nnc1SCCN1CCCCC1,–,–,–,–,–,–
COc1ccc(/C=N/NC(=O)CCc2n[nH]c(=O)[nH]c2=O)cc1OC,–,–,–,·,–,–
CCCCN(CCCNC(=O)C1CCN(S(=O)(=O)N2CCOCC2)CC1)c1ccccc1,–,–,–,99,–,–
O=C(N/N=C/c1cccnc1)c1ccc2ccccc2c1O,–,–,–,–,–,–
O=C1c2cccc3cc([N+](=O)[O-])cc(c23)C(=O)N1/N=C/c1ccc(O)cc1O,91.1,71.6,–,–,–,–
Cc1cc(C)nc(NCCO)n1,–,–,–,–,–,–
O=c1cc[nH]c2ccc([N+](=O)[O-])cc12,–,–,–,–,–,–
SMILES,eIF4H inh,PABP polyA inh,SUMO HTRF inh,ALR inh,MLLE-PAM2 inh,Efflux pump inh
CC1(C(=O)NS(=O)(=O)c2ccc3ccccc3c2)CCN1C(=O)Cc1ccc(Cl)cc1Cl (configuration not stated),·,·,·,·,–,·
COC(=O)C1=CCCCC(O)=C1C(=O)OC,·,·,·,·,–,·
CC(=O)c1cccc(NC(=O)c2cccc3ccccc23)c1,–,–,–,–,–,–
CC1CN(C2=Nc3cccc4cccc2c34)CC(C)O1 (configuration not stated),–,+,–,·,–,–
CC1(C)Cc2c(sc(NC(=O)c3ccco3)c2C(=O)O)CO1,–,–,–,–,–,–
COc1ccc(CCCNC(=O)C2Cc3c(-c4cccc(C(C)=O)c4)ccnc3O2)cc1 (configuration not stated),·,·,·,·,–,·
CCNc1nc(NCC)n2c(SCC(=O)c3ccccc3F)nnc2n1,–,–,–,94,–,–
Cc1ccc(C)n1-c1cccc(C(=O)O)c1,91,77,–,–,·,–

# Screening data deposited in PubChem BioAssay by several laboratories.
